In PubChem BioAssay (EPA / NIEHS):
Inconclusive results are not listed. The source made the active and inactive calls. The calls were made as follows: active = hit-call score of the fitted dose curve at least 0.9, where 1 is the maximum; inconclusive = response in the unintended direction; inactive = score below 0.9.

Test: ACEA_ER_AUC_viability: ACEA Biosciences xCELLigence Real-Time Cell Analysis on Estrogen Receptor Agonism for Viability (AID 2283782);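 also: hit means loss of impedance signal meaning reduced cell growth or viability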
Method in brief: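 Continuous-exposure impedance cell analysis uses T-47D cells in charcoal-stripped serum, eight 1:4 dilutions topping at 100 uM final, biological duplicate. Area under the growth curve at 80 h is fitted against DMSO baseline.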

Q: For `C=CC(=O)OCCCCCCCC(C)C`, which outcome is on record?
A: inactive

Q: Which outcome does the source give for `CCCCc1ccc(Cl)cc1` here?
A: inactive

Q: For `CCCCOC(=O)C(C)CC` (stereo not given), which outcome is on record?
A: inactive

Q: For `CC(C)(C)C1CCC(=O)CC1`, which outcome is on record?
A: inactive

Q: With `CCCCCCCC(=O)OCC` as the molecule, how does the outcome read?
A: inactive
